This is an account of results in PubChem BioAssay (NCATS).

The subject of test [1] is C33A. In words: Primary qHTS to identify gynecologic anti-cancer compounds using libraries of approved drugs and bioactive compounds (AID 1345084). Also: nearly all actives have a fitted effect of over 55% in size. Particulars: Gynecologic cancer cell panel viability, ATPlite luminescence, 48 h; series mostly up to 57.5 µM. A digest of the protocol: (§1)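 Cytotoxicity screen measuring ATP content by luciferase luminescence. Each compound is applied at five concentrations for 48 h at 37 C with 5% CO2.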

Test [2] concerns CAOV3. The test is described as above. Particulars: Gynecologic cancer cell panel viability, ATPlite luminescence, 48 h; series mostly up to 57.5 µM. The procedure, abridged: as §1
(In general: Cellular ATP, detected with luciferase, serves as a proxy for viable cell number.)

In test [3] the test system is CASKI. The test is described as above. Particulars: Gynecologic cancer cell panel viability, ATPlite luminescence, 48 h; series mostly up to 57.5 µM. A digest of the protocol: as §1
The test system of test [4] is Es-2. The description is as above. Particulars: Gynecologic cancer cell panel viability, ATPlite luminescence, 48 h; series mostly up to 57.5 µM. A digest of the protocol:
as §1

The test system of test [5] is Hek293T. The test is described as above. Particulars: Gynecologic cancer cell panel viability, ATPlite luminescence, 48 h, control line for the selectivity index; series mostly up to 57.5 µM. A digest of the protocol: as §1
In test [6] the test system is JEG-3. The description is as above. Particulars: Gynecologic cancer cell panel viability, ATPlite luminescence, 48 h; series mostly up to 57.5 µM. A digest of the protocol: as §1
Test [7] deals with OV90. Described as above. Particulars: Gynecologic cancer cell panel viability, ATPlite luminescence, 48 h; series mostly up to 57.5 µM. The procedure, abridged:
as §1

In test [8] the test system is Tov112D. Described as above. Particulars: Gynecologic cancer cell panel viability, ATPlite luminescence, 48 h; series mostly up to 57.5 µM. The procedure, abridged: as §1
Test [9] in a line: qHTS assay to identify inhibitors of the type 1 interferon - major histocompatibility complex class I in skeletal muscle: Counter screen cell viability and HiBit confirmation (AID 1347412). As to all read-outs here: nearly all actives have a fitted effect of over 60% in size. Particulars: iHSKM muscle cells + IFN-b, HiBiT or CellTiter-Glo, 24 h; for activity change, negative = inhibition: at 45.9 µM (top of the series). A digest of the protocol:
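Human myoblast knock-in line, 4.0 ng/ml IFN-beta stimulation, 24 h compound treatment. Endpoints: HiBiT lytic luminescence (HLA-B level) and CellTiter Glo (ATP). Dosing 12 concentrations, 3-fold steps, 46 uM highest final.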

In test [10] the test system is HeLa. The test can be described thus: Primary qHTS to identify gynecologic anti-cancer compounds using libraries of approved drugs and bioactive compounds (AID 1345084). Also: nearly all actives have a fitted effect of over 55% in size. Particulars: Gynecologic cancer cell panel viability, ATPlite luminescence, 48 h; series mostly up to 57.5 µM. A digest of the protocol:
as §1
(In general: Quantitative high-throughput screening tests each substance at several concentrations.)

Test [11] has as its system PA-1. The test is described as above. Particulars: Gynecologic cancer cell panel viability, ATPlite luminescence, 48 h; series mostly up to 57.5 µM. The procedure, abridged: as §1
Test [12] relates to SKOV3. Described as above. Particulars: Gynecologic cancer cell panel viability, ATPlite luminescence, 48 h; series mostly up to 57.5 µM. A digest of the protocol:
as §1

Test [13] relates to Tov-21-G. The description is as above. Particulars: Gynecologic cancer cell panel viability, ATPlite luminescence, 48 h; series mostly up to 57.5 µM. A digest of the protocol: as §1

Records with an inconclusive call do not appear. A number with no mark means an inactive call. Active and inactive are the calls of the source. Calls follow the shape of the dose curve; as a rule, active = well fitted curve in the direction sought with a large enough effect; inconclusive = small, poorly fitted or top-dose-only effect, or another doubt; inactive = no such curve, though single readings can be large; an effect the other way counts as inactive or inconclusive.
% is scaled to controls: 0 for no effect and ±100 for the full control effect; potency is read from the fitted curve at half-maximal effect.

As for `CCN1CCN(Cc2ccc(Nc3ncc(F)c(-c4cc(F)c5nc(C)n(C(C)C)c5c4)n3)nc2)CC1`, the Potency entry in test [1], in test [2], in test [3], in test [4], in test [5] and in test [6] was “inactive” each time. The Potency result in test [7] and in test [8] was “inactive” each time. Besides, the Potency is 8.83 µM (active) in test [9] (HiBiT) and 22.2 µM (active) in [9] (Viability).
For `NC(=O)c1cccc(-c2cc(OC(=O)NC3CCCCC3)ccc2O)c1`, the Potency entry in test [1], in test [2], in test [3], in test [4], in test [10] and in test [6] was “inactive” each time. Moreover, the Potency entry in test [7], in test [11] and in test [12] was “inactive” in each case.
For the compound `Cc1nc([C@](C)(O)CO)sc1-c1cnc(N)c(O[C@H](C)c2cc(F)ccc2-n2nccn2)c1`, the Potency entry in test [1], in [2], in [3], in test [4], in test [6] and in test [12] was “inactive” throughout. The Potency result in test [8] is “inactive”. Besides, the Potency in test [10] is 8.91 µM (active); in test [11], 11200 nM (active).
For `Nc1nc(Nc2ccc(S(N)(=O)=O)cc2)n(C(=S)Nc2c(F)cccc2F)n1`, the Potency entry in test [1], in test [2], in test [3], in [4], in test [6] and in [7] was “inactive” throughout. Besides, the Potency result in test [11] and in test [12] was “inactive” throughout. Moreover, the Potency in test [10] is 15.8 µM (active).
In the case of `Cc1ccc(-c2ccc3ncc4c(c3n2)n(C2CCN(C(=O)[C@H](C)O)CC2)c(=O)n4C)cn1`, the Potency in [1] was 282 nM (active); in test [2], 708 nM (active); in test [3], 794 nM (active); in test [10], 1 µM (active); in test [5], 355 nM (active); in [6] it was 7.08 µM (active). Moreover, the Potency in test [11] is 631 nM (active); in test [12], 1.41 µM (active); in [8], 89.1 nM (active).
Regarding `FC(F)(F)c1cc(-c2ncn(/C=C\c3nnco3)n2)cc(C(F)(F)F)c1`, the Potency entry in [1], in [2], in test [3], in test [10], in [7] and in [12] was “inactive” in each case. The Potency result in test [13] and in test [8] was “inactive” in each case. Also, the Potency in test [4] was 3.16 µM (active).
Take `CC(C)NCC(C(=O)N1CCN(c2ncnc3c2C(C)CC3O)CC1)c1ccc(Cl)cc1` (stereo not drawn): the Potency was 3980 nM (active) in test [1] and 794 nM (active) in test [13]. Moreover, the Potency result in [2], in [3], in [4], in [10], in test [11] and in test [8] was “inactive” each time.
As to `Cc1c(NC(=O)c2cc(C(N)=O)nc3cc(F)ccc23)c(C(F)(F)F)nn1Cc1ccc(C#N)cc1`, the Potency result in [1], in [2], in test [3], in test [4], in test [5] and in test [6] was “inactive” in each case. The Potency result in [7], in test [11], in test [13] and in test [8] was “inactive” throughout. Also, in test [12], the Potency is 2.24 µM (active).
For the compound `CC(C)CCC(=O)CC1c2ccccc2C(=O)N1c1ccc2ccc(Cl)nc2n1` (stereo not drawn), the Potency result in test [1], in test [2], in [3], in test [4], in [5] and in [7] was “inactive” each time. For the same compound, the Potency entry in [11] and in test [13] was “inactive” throughout. The Potency in test [8] is 8910 nM (active).
As to `CN1CCN(C(=O)c2ccc3cc(CCNc4ncnc5ccc(C#N)cc45)ccc3c2)CC1`, the Potency entry in test [1], in test [2], in test [3], in test [4], in [10] and in test [5] was “inactive” throughout. The Potency result in [13] and in test [8] was “inactive” each time. The activity change, negative = inhibition in test [9] (Viability) is 5.79%.
Turning to `COCCN1CCN(Cc2ccc(-c3n[nH]c4c3C(=O)c3c(NC(=O)NN5CCOCC5)cccc3-4)cc2)CC1`, the Potency entry in [1], in test [2], in [6] and in test [7] was “inactive” each time. Moreover, the Potency in test [3] was 282 nM (active); in [4] it was 0.316 µM (active); in test [5], 178 nM (active); in test [11] it was 251 nM (active); in test [13], 282 nM (active); in test [8], 316 nM (active). For the same compound, the Potency in [9] (HiBiT) was 0.0701 µM (active). The activity change, negative = inhibition in [9] (Viability) was 44.8%.
As to `Cc1cc(N2CCN([C@@H]3CN[C@H](C(=O)N4CCSC4)C3)CC2)n(-c2ccccc2)n1`, the Potency entry in test [1], in [2], in test [3], in test [4], in [10] and in test [5] was “inactive” throughout. Besides, the Potency result in test [7], in test [13] and in test [8] was “inactive” throughout.
On to `CCOCc1cc(OC)c(-c2ccc(C[C@H](NC(=O)c3c(F)cccc3F)C(=O)O)cc2)c(OC)c1`, for which the Potency entry in [1], in test [2], in test [3], in test [4], in test [10] and in test [6] was “inactive” throughout. Moreover, the Potency result in test [7], in test [11], in [12] and in test [13] was “inactive” each time.
